Reference: PubChem BioAssay (NCI)
This is part of a sample that, as a whole, favours compounds with a hit. Of some 83,000 tested, about 20% had one in any assay.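 Percent growth is the endpoint: 0 to 100 indicates growth inhibition (40 means 60% inhibition), 0 means no net growth, and negative values indicate cell death.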 Activity calls are given as the source filed them. The calls were made as follows: active = growth percent below 10; inactive = the rest.

What was measured:
Test in all cases: NCI-60 one-dose screen, 48 h (100 = growth as untreated, 0 = no growth, -100 = all killed)
HCT-15 colon = settings: 10 µM unless noted
SNB-19 CNS = settings: 10 µM unless noted
U251 CNS = settings: 10 µM unless noted
PC-3 prostate = settings: 10 µM unless noted
SK-MEL-5 melanoma = settings: 10 µM unless noted
UACC-62 melanoma = settings: 10 µM unless noted
LOX IMVI melanoma = settings: 10 µM unless noted
EKVX NSCLC = settings: 10 µM unless noted
SN12C renal = settings: 10 µM unless noted
UO-31 renal = settings: 10 µM unless noted
TK-10 renal = settings: 10 µM unless noted
ACHN renal = settings: 10 µM unless noted
CAKI-1 renal = settings: 10 µM unless noted
A498 renal = settings: 10 µM unless noted
MOLT-4 leukemia = settings: 10 µM unless noted
SK-MEL-28 melanoma = settings: 10 µM unless noted
SK-MEL-2 melanoma = settings: 10 µM unless noted
CCRF-CEM leukemia = settings: 10 µM unless noted
SNB-75 CNS = settings: 10 µM

Measured: growth

CN(CCCCCl)P(=O)(OCc1ccc([N+](=O)[O-])o1)C(F)(F)C[C@H](NC(=O)CNC(=O)c1ccc(N=[N+]=[N-])cc1)C(=O)NCCc1ccc(O)cc1 (stereo partly drawn)
inactive: HCT-15 colon 103% | SNB-19 CNS 94.1% | U251 CNS 69.1% | PC-3 prostate 101% | SK-MEL-5 melanoma 91.3% | UACC-62 melanoma 59.7% | LOX IMVI melanoma 79.3% | EKVX NSCLC 102% | SN12C renal 95.2% | UO-31 renal 84.7% | TK-10 renal 121% | ACHN renal 106% | CAKI-1 renal 105% | A498 renal 104% | MOLT-4 leukemia 74.7%

Cc1[nH]c2ccc(F)cc2c1CCNC(=O)C1CCN(C(=O)c2ccccc2)C1 (stereo not drawn)
inactive: HCT-15 colon 93.4% [25 µM] | SNB-19 CNS 93.2% [25 µM] | U251 CNS 92.8% [25 µM] | PC-3 prostate 79.9% [25 µM] | SK-MEL-5 melanoma 82.2% [25 µM] | UACC-62 melanoma 93.3% [25 µM] | SK-MEL-28 melanoma 95.1% [25 µM] | SK-MEL-2 melanoma 113% [25 µM] | EKVX NSCLC 80.5% [25 µM] | SN12C renal 95% [25 µM] | UO-31 renal 77.1% [25 µM] | TK-10 renal 86.9% [25 µM] | ACHN renal 96.3% [25 µM] | CAKI-1 renal 77.1% [25 µM] | A498 renal 43.8% [25 µM] | MOLT-4 leukemia 91.6% [25 µM]

Brc1cccc(-c2cc(-c3ccc4nccnc4c3)[nH]n2)c1
inactive: SNB-19 CNS 30.5% [25 µM] | U251 CNS 21.7% [25 µM] | PC-3 prostate 27% [25 µM] | SK-MEL-5 melanoma 20.9% [25 µM] | UACC-62 melanoma 38.1% [25 µM] | LOX IMVI melanoma 18.6% [25 µM] | SK-MEL-28 melanoma 64.9% [25 µM] | SK-MEL-2 melanoma 46.3% [25 µM] | EKVX NSCLC 16% [25 µM] | SN12C renal 35.5% [25 µM] | UO-31 renal 38.8% [25 µM] | TK-10 renal 52.1% [25 µM] | ACHN renal 39.6% [25 µM] | CAKI-1 renal 29.4% [25 µM] | CCRF-CEM leukemia 15.3% [25 µM] | MOLT-4 leukemia 30.2% [25 µM]
active: HCT-15 colon 9.57% [25 µM] | A498 renal -9.23% [25 µM]

COc1ccc(/C=C(\C#N)c2cc(OC)c3c(c2)OCO3)cc1
inactive: HCT-15 colon 15.7% | SNB-75 CNS 39.8% | U251 CNS 20.8% | PC-3 prostate 23% | UACC-62 melanoma 39.3% | LOX IMVI melanoma 19.2% | SK-MEL-28 melanoma 67.8% | SK-MEL-2 melanoma 43.6% | EKVX NSCLC 50.4% | SN12C renal 23.8% | UO-31 renal 39.9% | TK-10 renal 49.6% | CAKI-1 renal 40.7% | A498 renal 35.5% | CCRF-CEM leukemia 14.7%
active: SK-MEL-5 melanoma -58.9% | MOLT-4 leukemia 7.91%

COc1ccc(-c2cc3c(OC)c(OC)c(OC)cc3oc2=O)cc1
inactive: HCT-15 colon 37.9% | SNB-19 CNS 65.8% | U251 CNS 40.6% | PC-3 prostate 62.1% | SK-MEL-5 melanoma 14.4% | UACC-62 melanoma 40.2% | LOX IMVI melanoma 46.8% | SK-MEL-28 melanoma 67.5% | EKVX NSCLC 64.3% | SN12C renal 56.4% | UO-31 renal 77.9% | TK-10 renal 85% | ACHN renal 66.8% | CAKI-1 renal 57.1% | A498 renal 34.2% | MOLT-4 leukemia 64.7%

C/C(=C\c1ccc(OCC(=O)O)c(Cl)c1Cl)[N+](=O)[O-]
inactive: HCT-15 colon 97.4% | SNB-75 CNS 103% | U251 CNS 96.4% | PC-3 prostate 92% | SK-MEL-5 melanoma 109% | UACC-62 melanoma 114% | LOX IMVI melanoma 92.1% | SK-MEL-28 melanoma 118% | EKVX NSCLC 102% | SN12C renal 106% | UO-31 renal 111% | TK-10 renal 113% | ACHN renal 110% | CAKI-1 renal 93.9% | A498 renal 113% | CCRF-CEM leukemia 102% | MOLT-4 leukemia 84.6%

CC(C)C1=CC2=C(C=O)C[C@@H]3[C@](C)(CCC[C@@]3(C)C(=O)OCC#CCN3CCCC3)[C@H]2CC1
inactive: HCT-15 colon 60.9% | SNB-19 CNS 85.2% | U251 CNS 56.1% | PC-3 prostate 54.9% | SK-MEL-5 melanoma 65.1% | UACC-62 melanoma 77.4% | LOX IMVI melanoma 91.9% | SK-MEL-28 melanoma 96.8% | SK-MEL-2 melanoma 94% | EKVX NSCLC 98.2% | SN12C renal 83.7% | UO-31 renal 61.6% | TK-10 renal 93.6% | ACHN renal 97.3% | CAKI-1 renal 105% | A498 renal 88.6% | CCRF-CEM leukemia 63.9% | MOLT-4 leukemia 66.9%

CCCCC(CC)OC(=O)C(Br)CC (stereo not drawn)
inactive: HCT-15 colon 105% | SNB-75 CNS 90.1% | U251 CNS 97.2% | PC-3 prostate 102% | SK-MEL-5 melanoma 102% | UACC-62 melanoma 106% | LOX IMVI melanoma 94.1% | SK-MEL-28 melanoma 103% | SK-MEL-2 melanoma 100% | EKVX NSCLC 105% | SN12C renal 115% | UO-31 renal 93.6% | TK-10 renal 103% | ACHN renal 109% | CAKI-1 renal 99% | A498 renal 97.4% | CCRF-CEM leukemia 109% | MOLT-4 leukemia 95.4%

O=[N+]([O-])c1cc(Cl)c2[nH]c3c(Cl)cc([N+](=O)[O-])cc3c2c1
active: U251 CNS -22.7% | PC-3 prostate 4.26% | SK-MEL-5 melanoma -60.7% | UACC-62 melanoma 9.86% | LOX IMVI melanoma 6.56% | EKVX NSCLC -10.2% | SN12C renal 2.7% | UO-31 renal -13.9% | TK-10 renal -23.1% | ACHN renal -10.3% | CAKI-1 renal -34.1% | A498 renal -26.6% | CCRF-CEM leukemia -39.9% | MOLT-4 leukemia -41.8%
inactive: HCT-15 colon 11.3% | SNB-19 CNS 15.9%

COc1cc(C(=O)/C=C/c2ccc3nc(-c4cc(F)cc(F)c4)sc3c2)cc(OC)c1OC
inactive: HCT-15 colon 99.5% | SNB-19 CNS 98.3% | U251 CNS 92.5% | PC-3 prostate 95.1% | SK-MEL-5 melanoma 118% | UACC-62 melanoma 95.6% | LOX IMVI melanoma 94.9% | SK-MEL-28 melanoma 106% | EKVX NSCLC 110% | SN12C renal 93% | UO-31 renal 88.8% | TK-10 renal 100% | ACHN renal 88.1% | CAKI-1 renal 104% | A498 renal 98.1% | MOLT-4 leukemia 103%

CC(C)OC(=O)N1CCOCC1
inactive: HCT-15 colon 101% | SNB-75 CNS 86% | U251 CNS 101% | PC-3 prostate 86.9% | SK-MEL-5 melanoma 106% | UACC-62 melanoma 98.6% | LOX IMVI melanoma 102% | SK-MEL-28 melanoma 101% | SK-MEL-2 melanoma 101% | EKVX NSCLC 126% | SN12C renal 97.7% | TK-10 renal 101% | CAKI-1 renal 105% | A498 renal 90.3% | CCRF-CEM leukemia 102% | MOLT-4 leukemia 110%

Cc1cc(N/N=C/c2nc(-c3ccc(Br)cc3)oc2C)c2cc(Cl)ccc2n1
active: CCRF-CEM leukemia -16.6% | MOLT-4 leukemia 3.49%
inactive: HCT-15 colon 37.9% | SNB-19 CNS 60.1% | U251 CNS 13.9% | PC-3 prostate 80.7% | SK-MEL-5 melanoma 92.6% | UACC-62 melanoma 82.9% | LOX IMVI melanoma 20.8% | SK-MEL-28 melanoma 60.7% | SK-MEL-2 melanoma 110% | EKVX NSCLC 95.7% | SN12C renal 48.4% | UO-31 renal 86.6% | TK-10 renal 114% | ACHN renal 86.9% | CAKI-1 renal 96.2% | A498 renal 85.5%

NC1N=C(SCC(=O)N2CCN(c3cc4c(cc3F)c(=O)c(C(=O)O)cn4C3CC3)CC2)NC(=O)/C1=C/c1ccc(Cl)cc1 (stereo not drawn)
inactive: HCT-15 colon 97.3% | SNB-19 CNS 99.7% | U251 CNS 99.8% | PC-3 prostate 95.4% | SK-MEL-5 melanoma 102% | UACC-62 melanoma 99.9% | LOX IMVI melanoma 102% | SK-MEL-2 melanoma 108% | EKVX NSCLC 92.8% | SN12C renal 99.4% | UO-31 renal 79% | TK-10 renal 107% | ACHN renal 102% | CAKI-1 renal 91.2% | A498 renal 106% | CCRF-CEM leukemia 107% | MOLT-4 leukemia 109%

O=C1NC(=C(Cl)Cl)/C(=N/S(=O)(=O)N2CCC(C3(C(F)(F)F)N=N3)CC2)N1
inactive: SNB-19 CNS 86.7% | U251 CNS 45.2% | PC-3 prostate 89.6% | SK-MEL-5 melanoma 92% | UACC-62 melanoma 91.7% | SK-MEL-28 melanoma 99.1% | SK-MEL-2 melanoma 101% | EKVX NSCLC 89.6% | SN12C renal 87.7% | UO-31 renal 85.7% | TK-10 renal 97% | ACHN renal 103% | CAKI-1 renal 74.5% | A498 renal 94.9% | MOLT-4 leukemia 54.9%
active: HCT-15 colon -60.6%

C=C1CCC2C3(C)COC(C)(C)OC3CCC2(C)C1C/C=C1/C(=O)OCC1Oc1ccccc1OC (stereo not drawn)
inactive: HCT-15 colon 43% | SNB-19 CNS 88.7% | U251 CNS 100% | PC-3 prostate 90.5% | SK-MEL-5 melanoma 95.4% | UACC-62 melanoma 80.4% | SK-MEL-28 melanoma 101% | SK-MEL-2 melanoma 95.6% | EKVX NSCLC 96.5% | SN12C renal 84.2% | UO-31 renal 83.5% | TK-10 renal 139% | ACHN renal 79.9% | CAKI-1 renal 90.6% | A498 renal 110% | CCRF-CEM leukemia 13.3% | MOLT-4 leukemia 77.7%
active: LOX IMVI melanoma -3.97%

O=C(CSC1CCc2ccccc21)N/N=C/c1ccccc1O (stereo not drawn)
inactive: HCT-15 colon 33.6% | SNB-75 CNS 71.7% | U251 CNS 48.7% | PC-3 prostate 50.6% | SK-MEL-5 melanoma 47.7% | UACC-62 melanoma 36.4% | LOX IMVI melanoma 40.4% | SK-MEL-28 melanoma 57.2% | SN12C renal 59.9% | UO-31 renal 20% | TK-10 renal 37.1% | ACHN renal 34% | A498 renal 101% | CCRF-CEM leukemia 18.2%
active: MOLT-4 leukemia 2.59%

O=C(Nc1ccc(NCCN2CCOCC2)nc1)c1ccc([N+](=O)[O-])cc1
inactive: HCT-15 colon 105% | SNB-19 CNS 106% | U251 CNS 102% | PC-3 prostate 98.5% | SK-MEL-5 melanoma 98.7% | UACC-62 melanoma 94.6% | LOX IMVI melanoma 102% | SK-MEL-28 melanoma 115% | SK-MEL-2 melanoma 108% | EKVX NSCLC 87.2% | SN12C renal 107% | UO-31 renal 96.2% | TK-10 renal 114% | ACHN renal 109% | CAKI-1 renal 99% | A498 renal 92.5% | CCRF-CEM leukemia 101% | MOLT-4 leukemia 118%

CN(C)c1cccc2c(S(=O)(=O)/N=C(\N)Nc3nc4ccccc4s3)cccc12
inactive: HCT-15 colon 42.9% | SNB-19 CNS 53.6% | U251 CNS 55.4% | PC-3 prostate 48.2% | SK-MEL-5 melanoma 40.5% | UACC-62 melanoma 42.8% | LOX IMVI melanoma 51.7% | SK-MEL-28 melanoma 78.9% | SK-MEL-2 melanoma 15.3% | EKVX NSCLC 71.3% | SN12C renal 88.4% | UO-31 renal 56.8% | TK-10 renal 91.4% | ACHN renal 84.2% | CAKI-1 renal 54% | A498 renal 74.5% | CCRF-CEM leukemia 69.1% | MOLT-4 leukemia 60.6%
